Experimental data published in PubChem BioAssay (EPA / NIEHS).
Results filed as inconclusive are left out. Activity calls are given as the source filed them. The calls were made as follows, unless noted: active = hit-call score of the fitted dose curve at least 0.9, where 1 is the maximum; inactive = score below 0.9.

How the values were obtained:
[1] = target: Paired box protein Pax-6 (Homo sapiens) (UniProt P26367); assay: ATG_Pax6_CIS: Attagene CIS-FACTORIAL HepG2 Assay for human Paired Box 6 (PAX6) (AID 2282956); conditions: HepG2 CIS-FACTORIAL PAX6 reporter transcription, RNA readout; actives raise or lower the signal
Chain of Paired box protein Pax-6 (Homo sapiens) (P26367 whole entry, looked up): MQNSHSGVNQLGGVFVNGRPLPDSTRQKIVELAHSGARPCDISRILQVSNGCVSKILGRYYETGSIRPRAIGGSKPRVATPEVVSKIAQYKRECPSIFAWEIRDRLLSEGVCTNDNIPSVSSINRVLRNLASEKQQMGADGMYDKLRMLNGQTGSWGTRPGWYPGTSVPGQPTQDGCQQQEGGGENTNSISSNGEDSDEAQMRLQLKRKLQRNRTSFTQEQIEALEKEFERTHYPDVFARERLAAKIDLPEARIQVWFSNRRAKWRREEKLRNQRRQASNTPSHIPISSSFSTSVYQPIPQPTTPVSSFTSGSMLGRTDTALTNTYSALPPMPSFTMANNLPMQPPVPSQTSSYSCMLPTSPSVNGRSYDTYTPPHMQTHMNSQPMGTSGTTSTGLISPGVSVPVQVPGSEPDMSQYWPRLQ
Outline: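 Fluorescent RT-PCR products separated by capillary electrophoresis report PAX6-linked promoter mRNA in HepG2 cells 24 h post-dose. Curves fitted bidirectionally, DMSO as negative control.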

[2] = ATG_PXRE_CIS: Attagene CIS-FACTORIAL HepG2 Assay for human Pregnane X Receptor Element (PXRE) (AID 2282957); conditions: HepG2 Attagene CIS-FACTORIAL PXRE reporter, mRNA; actives raise or lower the signal
Outline: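 After a 24 h chemical incubation, total RNA from transfected HepG2 cells was reverse-transcribed and reporter cDNA amplified, FAM-labeled, HpaI-digested and sized by capillary electrophoresis. DMSO served as baseline for bidirectional curve fitting.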

[3] = ATG_PPRE_CIS: Attagene CIS-FACTORIAL HepG2 Assay for human Peroxisome Proliferator-activated Response Element (PPRE) (AID 2282958); conditions: HepG2 PPRE cis-element reporter, Attagene transcription factor profiling; actives raise or lower the signal
Outline: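 PPRE activity in HepG2: transient cis-reporter transfection, 24 h compound incubation, reporter mRNA by RT-PCR and CE fluorescence; gain/loss fitted against DMSO.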

[4] = ATG_RORE_CIS: Attagene CIS-FACTORIAL HepG2 Assay for human RAR-related Orphan Receptor Element (RORE) (AID 2282959); conditions: HepG2 Attagene cis-factorial RORE reporter, mRNA; actives raise or lower the signal
Outline: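 A 24-hour exposure of transfected HepG2 hepatoma cells precedes RNA isolation and reporter RT-PCR. Labeled products are digested with HpaI and resolved by capillary electrophoresis, with gain or loss of signal scored relative to DMSO.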

[5] = ATG_Sox_CIS: Attagene CIS-FACTORIAL HepG2 Assay for human SRY-box transcription factor (SOX) (AID 2282960); conditions: HepG2 Attagene cis-factorial SOX reporter, mRNA; actives raise or lower the signal
Outline: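 HepG2, cis reporter units, 24 h exposure. Reporter mRNA: RT-PCR → FAM labelling → HpaI → CE fluorescence. Bidirectional fit vs DMSO.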

[6] = target: Transcription factor Sp1 (Homo sapiens) (UniProt P08047); assay: ATG_Sp1_CIS: Attagene CIS-FACTORIAL HepG2 Assay for human Specificity Protein 1 (Sp1) (AID 2282961); conditions: HepG2 Sp1 cis-reporter transcription, actives raise or lower the signal
Chain of Transcription factor Sp1 (Homo sapiens) (P08047 whole entry, looked up, the tested form may be a part): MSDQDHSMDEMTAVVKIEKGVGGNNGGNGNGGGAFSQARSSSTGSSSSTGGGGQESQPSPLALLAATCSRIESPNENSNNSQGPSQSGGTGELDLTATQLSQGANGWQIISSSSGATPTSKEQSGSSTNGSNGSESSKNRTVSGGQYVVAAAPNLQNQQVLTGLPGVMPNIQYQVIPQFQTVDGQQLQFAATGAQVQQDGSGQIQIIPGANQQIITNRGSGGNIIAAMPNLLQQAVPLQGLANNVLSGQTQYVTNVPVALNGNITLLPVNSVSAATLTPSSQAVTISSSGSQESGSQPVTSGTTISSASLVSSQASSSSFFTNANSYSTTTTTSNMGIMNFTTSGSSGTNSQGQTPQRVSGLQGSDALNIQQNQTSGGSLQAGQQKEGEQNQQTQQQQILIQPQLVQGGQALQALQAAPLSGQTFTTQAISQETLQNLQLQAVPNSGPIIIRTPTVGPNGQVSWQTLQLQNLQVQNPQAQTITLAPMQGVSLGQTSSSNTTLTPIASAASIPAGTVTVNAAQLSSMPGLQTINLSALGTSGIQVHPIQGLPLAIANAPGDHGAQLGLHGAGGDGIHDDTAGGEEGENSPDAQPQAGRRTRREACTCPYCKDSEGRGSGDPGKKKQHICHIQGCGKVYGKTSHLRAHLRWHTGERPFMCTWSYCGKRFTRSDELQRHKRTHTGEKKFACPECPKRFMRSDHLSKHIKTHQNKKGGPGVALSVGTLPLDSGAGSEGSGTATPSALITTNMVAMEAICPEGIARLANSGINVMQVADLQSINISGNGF
Outline: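 Liver-derived HepG2 cells, cis-element reporter library, 24 h treatment; RNA isolated, cDNA amplified with reporter-specific primers, FAM-labeled fragments sized on capillary analyzer. DMSO baseline, bidirectional curve fit.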

[7] = ATG_SREBP_CIS: Attagene CIS-FACTORIAL HepG2 Assay for human Sterol Regulatory Element Binding (SREBP) (AID 2282962); conditions: HepG2 Attagene cis-factorial SREBP reporter, mRNA; actives raise or lower the signal
Outline: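 Endogenous factor activity is measured in HepG2 through multiplexed reporter units under cis-element control. Following a 24 h incubation, reporter transcripts are reverse-transcribed, PCR-amplified and sized by capillary electrophoresis; activity is fitted in both directions relative to DMSO.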

[8] = target: Signal transducer and activator of transcription 3 (Homo sapiens) (UniProt P40763); assay: ATG_STAT3_CIS: Attagene CIS-FACTORIAL HepG2 Assay for human Signal Transducer and Activator of Transcription 3 (STAT3) (AID 2282963); conditions: HepG2, Attagene cis-factorial STAT3 reporter transcription; actives raise or lower the signal
Chain of Signal transducer and activator of transcription 3 (Homo sapiens) (P40763 whole entry, looked up, the tested form may be a part): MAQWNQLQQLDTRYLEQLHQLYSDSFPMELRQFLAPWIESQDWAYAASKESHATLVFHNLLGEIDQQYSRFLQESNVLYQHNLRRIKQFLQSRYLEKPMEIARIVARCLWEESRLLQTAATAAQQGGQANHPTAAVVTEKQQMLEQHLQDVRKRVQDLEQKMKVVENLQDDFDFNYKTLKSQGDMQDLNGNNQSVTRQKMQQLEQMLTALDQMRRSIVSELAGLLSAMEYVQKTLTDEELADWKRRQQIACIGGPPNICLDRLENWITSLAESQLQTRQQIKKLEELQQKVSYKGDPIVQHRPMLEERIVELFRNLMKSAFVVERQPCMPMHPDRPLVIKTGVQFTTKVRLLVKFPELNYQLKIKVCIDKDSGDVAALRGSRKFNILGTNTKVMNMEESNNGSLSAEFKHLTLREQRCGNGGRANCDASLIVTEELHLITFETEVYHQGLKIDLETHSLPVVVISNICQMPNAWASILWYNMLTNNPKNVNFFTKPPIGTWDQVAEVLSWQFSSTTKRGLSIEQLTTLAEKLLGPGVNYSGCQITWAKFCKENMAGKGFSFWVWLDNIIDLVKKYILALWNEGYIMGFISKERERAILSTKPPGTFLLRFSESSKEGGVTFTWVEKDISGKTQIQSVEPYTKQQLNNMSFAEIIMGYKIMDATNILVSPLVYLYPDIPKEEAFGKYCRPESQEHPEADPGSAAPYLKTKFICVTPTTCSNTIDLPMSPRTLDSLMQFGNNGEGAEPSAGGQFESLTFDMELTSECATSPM
Outline: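 Fluorescence intensity of 6-FAM-labelled reporter fragments, separated by capillary electrophoresis after RT-PCR, gave the signal. Cells were HepG2 transfected with cis-element reporter units and treated 24 h; fitting was bidirectional relative to DMSO.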

[9] = ATG_TA_CIS: Attagene CIS-FACTORIAL HepG2 Assay for human TA Basal Promoter (AID 2282964); conditions: HepG2 Attagene CIS-factorial TA basal promoter reporter; actives raise or lower the signal
Outline: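 Transfected HepG2, 24 h compound exposure; RNA → RT-PCR → FAM primer extension → HpaI cut → CE fluorescence. Gain/loss-of-signal fitted against DMSO negative control. Background-control readout.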

[10] = ATG_TCF_b_cat_CIS: Attagene CIS-FACTORIAL HepG2 Assay for human T-Cell-Factor with beta-catenin (TCF/b-cat) (AID 2282965); conditions: HepG2 TCF/beta-catenin cis-reporter transcription, actives raise or lower the signal
Outline: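 HepG2, transient MRTU transfection, cis-element-driven reporters (endogenous TFs). 24 h compound exposure. Readout: reporter mRNA by RT-PCR + 6-FAM primer extension, HpaI digest, capillary electrophoresis. Gain/loss fit vs DMSO baseline.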

[11] = ATG_TAL_CIS: Attagene CIS-FACTORIAL HepG2 Assay for human TAL Basal Promoter (AID 2282966); conditions: HepG2 Attagene cis-factorial TAL promoter reporter; actives raise or lower the signal;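 also: background control endpoint measuring basal TAL promoter reporter mRNA not a specific factor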
Outline: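 Basal-promoter background-control endpoint from a multiplexed HepG2 reporter panel. Cells were exposed 24 h, then reporter mRNA was read by RT-PCR/CE fluorescence and fitted in both directions relative to DMSO.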

[12] = ATG_TGFb_CIS: Attagene CIS-FACTORIAL HepG2 Assay for human Transforming Growth Factor (TGF) (AID 2282967); conditions: HepG2 Attagene CIS TGFb reporter, mRNA transcription; actives raise or lower the signal
Outline: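 Readout: fluorescently labeled reporter cDNA fragments resolved by capillary electrophoresis after RT-PCR. Transfected HepG2 cells dosed for 24 h; endogenous TF activity at TGFB1-linked cis element; gain or loss fitted relative to DMSO.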

[13] = ATG_VDRE_CIS: Attagene CIS-FACTORIAL HepG2 Assay for human Vitamin D Receptor Element (VDRE) (AID 2282968); conditions: HepG2 VDRE cis-reporter transcription, actives raise or lower the signal
Outline: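 Compounds were applied for 24 h to HepG2 cells transfected with promoter-regulated reporter units. Total RNA was reverse-transcribed, and reporter amplicons were fluorescently labelled and sized by capillary electrophoresis.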

[14] = target: Nuclear receptor subfamily 1 group I member 3 (Homo sapiens) (UniProt Q14994); assay: ATG_CAR_TRANS: Attagene TRANS-FACTORIAL HepG2 Assay for human Constitutive Androstane Receptor (CAR) (AID 2282969; active = hit-call score of the fitted dose curve at least 0.9, where 1 is the maximum;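 also: activators raise reporter mRNA above DMSO so AC50 marks induction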); conditions: HepG2 Attagene TRANS-FACTORIAL CAR reporter
Chain of Nuclear receptor subfamily 1 group I member 3 (Homo sapiens) (Q14994 whole entry, looked up, the tested form may be a part): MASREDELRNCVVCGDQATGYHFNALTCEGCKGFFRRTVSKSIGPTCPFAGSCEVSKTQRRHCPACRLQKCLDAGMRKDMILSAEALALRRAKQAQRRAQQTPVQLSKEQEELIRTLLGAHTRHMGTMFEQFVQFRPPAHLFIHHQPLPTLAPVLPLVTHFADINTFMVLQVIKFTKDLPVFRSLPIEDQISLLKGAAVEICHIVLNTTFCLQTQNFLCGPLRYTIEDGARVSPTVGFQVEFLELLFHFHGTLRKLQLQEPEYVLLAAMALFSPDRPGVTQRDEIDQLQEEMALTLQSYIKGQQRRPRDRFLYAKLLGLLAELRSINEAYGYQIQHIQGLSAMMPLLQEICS
Outline: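 Transiently transfected HepG2, multiplex TRANS reporters (CAR-Gal4 chimera driving GAL4-UAS reporter). 24 h dosing. Readout: reporter transcript by RT-PCR + capillary electrophoresis, fluorescence intensity; positive direction vs DMSO.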

[15] = target: X-box-binding protein 1 (Homo sapiens) (UniProt P17861); assay: ATG_Xbp1_CIS: Attagene CIS-FACTORIAL HepG2 Assay for human X-box Binding Protein 1 (XBP1) (AID 2282972); conditions: HepG2 XBP1 cis-element reporter, Attagene multiplex; actives raise or lower the signal
Chain of X-box-binding protein 1 (Homo sapiens) (P17861 whole entry, looked up): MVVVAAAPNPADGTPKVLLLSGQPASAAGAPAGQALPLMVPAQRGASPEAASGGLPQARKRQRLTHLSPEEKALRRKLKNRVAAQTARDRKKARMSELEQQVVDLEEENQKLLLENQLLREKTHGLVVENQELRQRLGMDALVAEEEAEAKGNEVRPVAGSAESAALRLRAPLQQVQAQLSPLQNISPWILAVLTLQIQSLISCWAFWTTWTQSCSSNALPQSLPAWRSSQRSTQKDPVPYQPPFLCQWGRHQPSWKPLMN
Outline: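 Multiplexed cis-reporter readout in transfected HepG2 liver cells. Exposure lasted 24 hours. Activity in either direction was fitted against DMSO as negative control and baseline.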

[16] = ATG_GAL4_TRANS: Attagene TRANS-FACTORIAL HepG2 Assay for GAL4 (Internal Marker) (AID 2282976; active = hit-call score of the fitted dose curve at least 0.9, where 1 is the maximum); conditions: HepG2 Attagene TRANS GAL4 internal marker reporter
Outline: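 Background-control readout: GAL4-UAS reporter transcript in transiently transfected HepG2 cells after 24 h compound exposure. Measured by RT-PCR, 6-FAM primer extension, HpaI digest and capillary electrophoresis; gain-of-signal fit versus DMSO.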

[17] = target: Estrogen receptor (Homo sapiens) (UniProt P03372); assay: ATG_ERa_TRANS: Attagene TRANS-FACTORIAL HepG2 Assay for human Estrogen Receptor alpha (ERa) (AID 2282970; active = hit-call score of the fitted dose curve at least 0.9, where 1 is the maximum); conditions: HepG2 Attagene TRANS ERa GAL4 reporter, mRNA
Chain of Estrogen receptor (Homo sapiens) (P03372 whole entry, looked up, the tested form may be a part): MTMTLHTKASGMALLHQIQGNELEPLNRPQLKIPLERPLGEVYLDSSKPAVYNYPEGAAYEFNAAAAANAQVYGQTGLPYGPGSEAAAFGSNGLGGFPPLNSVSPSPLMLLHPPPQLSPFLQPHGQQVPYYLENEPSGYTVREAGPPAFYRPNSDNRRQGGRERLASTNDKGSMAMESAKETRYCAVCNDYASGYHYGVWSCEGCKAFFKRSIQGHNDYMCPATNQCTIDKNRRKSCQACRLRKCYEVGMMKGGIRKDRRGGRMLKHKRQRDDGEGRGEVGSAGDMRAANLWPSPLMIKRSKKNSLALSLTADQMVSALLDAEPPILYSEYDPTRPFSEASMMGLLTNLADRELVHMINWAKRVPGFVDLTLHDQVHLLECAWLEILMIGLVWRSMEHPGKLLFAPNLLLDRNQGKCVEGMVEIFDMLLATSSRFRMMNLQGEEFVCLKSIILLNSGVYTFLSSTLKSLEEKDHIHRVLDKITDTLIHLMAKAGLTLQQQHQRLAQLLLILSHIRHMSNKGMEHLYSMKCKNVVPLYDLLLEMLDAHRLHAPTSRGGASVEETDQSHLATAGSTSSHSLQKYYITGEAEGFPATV
Outline: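 Gal4-fusion ERa transactivation, measured as reporter transcript level in transiently transfected HepG2 cells. Exposure 24 h; RT-PCR plus capillary electrophoresis with fluorescence detection.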

[18] = ATG_M_19_TRANS: Attagene TRANS-FACTORIAL HepG2 Assay for M19 Transcription Factor (Internal Marker) (AID 2282974; active = hit-call score of the fitted dose curve at least 0.9, where 1 is the maximum); conditions: HepG2 Attagene TRANS-FACTORIAL M19 internal marker reporter
Outline: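 Transfected HepG2 (GAL4-UAS MRTUs), 24 h compound, TriZol RNA, DNase-treated RT, reporter PCR, FAM label, HpaI digest, CE fluorescence; gain vs DMSO.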

[19] = target: Estrogen-related receptor gamma (Homo sapiens) (UniProt P62508); assay: ATG_ERRg_TRANS: Attagene TRANS-FACTORIAL HepG2 Assay for human Estrogen-Related Receptor gamma (ERRg) (AID 2282977; active = hit-call score of the fitted dose curve at least 0.9, where 1 is the maximum;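 also: hits increase reporter signal over DMSO so potencies reflect activators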); conditions: HepG2 Attagene TRANS reporter, ERRg transactivation
Chain of Estrogen-related receptor gamma (Homo sapiens) (P62508 whole entry, looked up, the tested form may be a part): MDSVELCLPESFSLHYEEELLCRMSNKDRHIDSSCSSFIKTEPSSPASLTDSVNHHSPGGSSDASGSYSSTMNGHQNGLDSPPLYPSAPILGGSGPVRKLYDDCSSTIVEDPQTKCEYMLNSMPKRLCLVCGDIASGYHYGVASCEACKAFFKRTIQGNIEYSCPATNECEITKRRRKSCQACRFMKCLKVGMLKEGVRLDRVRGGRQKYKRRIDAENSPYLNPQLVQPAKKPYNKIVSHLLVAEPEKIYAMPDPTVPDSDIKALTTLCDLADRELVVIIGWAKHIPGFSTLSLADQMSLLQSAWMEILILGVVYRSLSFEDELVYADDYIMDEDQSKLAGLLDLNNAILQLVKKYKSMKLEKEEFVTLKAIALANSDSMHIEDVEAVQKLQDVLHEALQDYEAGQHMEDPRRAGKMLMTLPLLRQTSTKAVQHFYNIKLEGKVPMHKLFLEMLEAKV
Outline: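 Induction of reporter transcripts through a chimeric NR-Gal4 protein is quantified in transfected human HepG2 liver cells after 24 h chemical exposure, using RT-PCR with capillary electrophoresis detection and DMSO as baseline.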

Measured: AC50

NC(=O)N=NC(N)=O
inactive: [1] | [2] | [3] | [4] | [5] | [6] | [7] | [8] | [9] | [10] | [11] | [12] | [13] | [14] | [15] | [16]

Cc1ccc(C(C)c2ccc(C)c(C)c2)cc1C
active: [2] 3.88 µM | [6] 100 µM | [7] 147 µM | [11] 123 µM
inactive: [1] | [3] | [4] | [5] | [8] | [9] | [10] | [12] | [13] | [14] | [17] | [15]

CCC(Cc1ccccc1)(C(=O)c1ccc(N2CCOCC2)cc1)N(C)C (stereo unspecified)
active: [1] 42 µM | [2] 1.7 µM | [4] 21.4 µM | [9] 30.2 µM | [10] 49.8 µM | [11] 23.5 µM | [13] 6.85 µM | [17] 1.03 µM
inactive: [3] | [5] | [6] | [7] | [8] | [12] | [15] | [18]

COc1cc(C)ccc1C(C)C
inactive: [1] | [2] | [3] | [4] | [5] | [6] | [7] | [8] | [9] | [10] | [11] | [12] | [13] | [17] | [15] | [18] | [16] | [19]
